In the library only some 6.6% were active in any assay of this set; here they are far more common.
HT1080-NT tox: kills 2HG-producing HT-1080-NT fibrosarcoma cells. AID 686970. Potency, µM (highest dose often 46.1 µM), without a hit: top-dose activity, negative = less viability, usual class: cytotoxic. 360,000 compounds, 1.6% hits. HT-1080-NT fibrosarcoma viability, CellTiter-Glo ATP luminescence, 48 h;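 note: NT is the 2HG producing partner of a matched IDH1 knockdown line; 0% = DMSO-treated cells and -100% = media-only wells without cells; nearly all actives have a fitted effect of over 55% in size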
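Viability by CellTiter-Glo luminescence after 48 h compound exposure at 37C of HT-1080-NT cells (750/well, RPMI, 5% FBS). % activity scaled between DMSO wells and medium-only wells, then curve-fitted and categorized by curve class.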
KB-V1 cytotox: kills drug-selected multidrug resistant KB-V1 cells | KB-V1 MDR cells viability, CellTiter-Glo, 72 h | Potency, µM (top dose mostly 46.1 µM), usual class: cytotoxic | 400,000 compounds, 3.4% hits | AID 1347076; note: % is set by controls: 0 for no effect and ±100 for the full control effect; nearly all actives have a fitted effect of over 60% in size
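KB-V1 MDR subline cells in DMEM (phenol-red free, 10% FBS) exposed to compounds in qHTS concentration series for 72 h at 37 degrees C. Viability read by CellTiter-Glo luminescence; concentration-effect curves fitted after normalization and correction.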
HepG2 tox: counter-screen for TGF-b inhibitors: cytotoxicity in HepG2 cells; HepG2 CAGA-GFP viability, ATP luminescence, 18 h; Potency, µM (highest dose often 46.1 µM), for inactives: at the top dose activity change, negative = cytotoxicity, hits mostly cytotoxic; 410,000 compounds, 0.76% hits; AID 588856
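HepG2 CAGA-GFP cells (1000/well, DMEM with 1% FBS) received compound, then TGF-beta at 500 pg/mL final, and were incubated 18 hours at 37 degrees C. Viability was read by CellTiter-Glo luminescence. Media-only wells were set as complete cell-killing and DMSO as no toxicity.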
TGFb inhibitor: inhibitors of TGF-b signaling; HepG2 CAGA-GFP TGF-b/SMAD3 reporter, GFP fluorescence, 18 h; TGF-beta stimulated, 500 pg/mL final; 410,000 compounds, 1.2% hits; Potency, µM (series often up to 46.1 µM), without a hit: at the highest dose activity, negative = inhibition, most hits filed as inhibitors; note: % is set by controls: 0 for no effect and ±100 for the full control effect; nearly all actives have a fitted effect of over 65% in size
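Inhibition was scored as loss of TGF-beta-induced (500 pg/mL final, 18 hours, 37 degrees C) GFP in HEPG2 cells carrying a CAGA-GFP reporter, in DMEM with 1% FBS. Well GFP was summed per cell; Activity was normalised to unstimulated and stimulated DMSO wells, then concentration-response fitting.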
KB-3-1 tox: kills parental KB-3-1 adenocarcinoma cells; AID 1347075; 400,000 compounds, 1.4% hits; KB-3-1 viability, CellTiter-Glo ATP luminescence, 72 h; Potency, µM (doses to about 46.1 µM), hits mostly cytotoxic; note: % is set by controls: 0 for no effect and ±100 for the full control effect; nearly all actives have a fitted effect of over 60% in size
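Cells are dispensed, compounds pinned in, plates held at 37 °C for 72 h, then CellTiter-Glo is added and luminescence read after 10 minutes. Cell line: parental KB-3-1 in phenol-red-free DMEM, 10% FBS.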
HT1080 IDH1KD tx: toxicity to HT-1080 IDH1 knockdown cells (counter line); HT-1080 IDH1 knockdown viability, ATP luminescence, 48 h; Potency, µM (top dose mostly 46.1 µM), for the others: top-dose activity, negative = toxicity, most hits filed as cytotoxic; 360,000 compounds, 2% hits;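 note: 0% = DMSO wells and -100% = cell-free medium wells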
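Knockdown cells (IDH1KD HT-1080) received compounds 2 h after plating at 750 cells/well and were kept 48 h at 37 °C in 5% FBS RPMI. A CellTiter-Glo luminescence read gave % activity for curve fitting.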
The depositor's hits bear a star; i = inactive; ? = inconclusive; / = no result given; [ ] = dose if it differs, or a comment. Calls come from the whole dose curve; as a rule, active = well fitted curve in the direction sought with a large enough effect; inconclusive = small, poorly fitted or top-dose-only effect, or another doubt; inactive = no such curve, though single readings can be large; an effect the other way counts as inactive or inconclusive. Potency is the fitted concentration of half-maximal effect.

SMILES	HT1080-NT tox	KB-V1 cytotox	HepG2 tox	TGFb inhibitor	KB-3-1 tox	HT1080 IDH1KD tx
O=C1C(Cl)=C(NCCc2ccccc2)C(=O)c2ccccc21	9.2µM*	?	-40.6%	?	?	?
Cc1ccc(CN2C3=NCCN3c3ccccc32)cc1	-9.0%	?	3.9%	-2.2%	i	-14.9%
COc1cccc(Nc2nc(N)c([N+](=O)[O-])c(NCc3ccccc3)n2)c1	-16.6%	?	-36.6%	?	?	?
Cc1ccc(-c2oc3ccccc3c(=O)c2O)cc1	?	?	-22.1%	-16.5%	20.6µM*	-25.5%
CCCN(CCC)C(=O)CSc1nc2n[nH]c(C)c2c(=N)n1-c1ccc(OCC)cc1	-21.2%	?	-22.1%	?	?	?
Cc1[nH]c(C)c(C(=O)/C=C/c2ccc([N+](=O)[O-])cc2)c1C	?	i	-41.6%	?	?	11.6µM*
CN(C)S(=O)(=O)c1cccc(NC(=O)c2cc(-c3cccs3)nn2-c2cccc(Cl)c2)c1	-0.9%	2.31µM*	-3.4%	-7.1%	9.2µM*	-8.4%
COc1cc(-c2nnc(-c3ccccc3)o2)cc(OC)c1OC	9.7%	9.2µM*	1.9%	7.4%	i	19.7%
O=C(CSc1nc2ccccc2s1)CSc1nc2ccccc2s1	?	i	-31.6%	-16.6%	i	5.2%[9.24 µM]
CCOC1=C2CN(S(=O)(=O)c3ccc(C)cc3)[C@H](c3ccc(CC)cc3)C[C@@H]2N(S(=O)(=O)c2ccc(C)cc2)[C@H](c2ccccc2)C1	5.1%	i	-22.6%	-6.1%	i	3.5%
CCOc1ccc(-n2c(SCC(=O)Nc3ccc(CC)cc3)nc3n[nH]c(C)c3c2=N)cc1	?	i	-53.9%	?	?	18.4µM*
COc1ccccc1/C=C/C=N/NC(=O)CCn1cnc2ccccc21	10.3µM*	i	-6.6%	-0.9%	i	14.6µM*
COc1ccc(CNc2oc(/C=C/c3cccc(OC)c3)nc2C#N)cc1	/	i	-17.2%	?	i	/
CCN(CC)CCCNC(=O)c1ccc2c(c1)sc1nc(-c3ccc(C)cc3)cn12	/	?	6.31µM*	-36.8%	16.4µM*	/
O=C(NCc1cccnc1)/C(=C/c1ccc(-c2cccc(C(F)(F)F)c2)o1)NC(=O)c1ccccc1	-15.1%	16.4µM*	-10.6%	?	i	-28.3%
Cc1c(/C=N/O)sc2ccccc12	14.9%	20.6µM*	-0.1%	1.1%	?	15.7%
Cc1ccc(CNC(=O)CCC(=O)N2CC3CCCN3c3ccccc32)cc1 (centres undefined)	/	?	-8.6%	?	i	/
Cc1cc(C)cc(NC(=O)C(NS(=O)(=O)c2cccc3nsnc23)c2ccccc2)c1 (centres undefined)	/	i	-3.6%	-25.8%	i	/
CCC(=O)NC(=S)Nc1ccc(-c2nc3ccc(C)cc3s2)cc1	27.8%	i	-5.6%	0.0%	?	13.3%
Cc1ccc(S(=O)(=O)N2CCCC2CNC(=O)C(=O)NCc2cccs2)cc1 (centres undefined)	-1.4%	13µM*	2.1%	-7.3%	?	-9.4%
Cc1ccc(NC(=O)c2c(C)oc3ccc(O)c(CN4CCN(Cc5ccccc5)CC4)c23)cc1	/	i	-46.6%	?	i	/
O=C(CNC(=O)c1ccccc1F)NCc1ccncc1	6.7%	?	-9.2%	10.3%	i	-2.3%
CC1CCC(C(C)C)C(OC(=O)CSc2nnc(N)s2)C1 (centres undefined)	-1.3%	i	4.9%	2.7%	i	1.0%
CNC(=O)c1ccc(S(=O)(=O)c2ccc(Cl)cc2)c(NC(C)=O)c1	6.0%	i	-1.9%	0.7%	i	-1.1%
Nc1nc(Cl)cc(N2CCC(c3cc(-c4ccc(Cl)cc4Cl)n[nH]3)CC2)n1	?	23.1µM*	-109.6%	?	?	?
SMILES	HT1080-NT tox	KB-V1 cytotox	HepG2 tox	TGFb inhibitor	KB-3-1 tox	HT1080 IDH1KD tx
COCCN1C[C@@H](CO)O[C@@H](n2cnc3c(NCC(C)C)ncnc32)C1	7.6%	i	-10.7%	1.7%	i	?
O=C(Nc1ccc(OC(F)F)cc1)c1ccccn1	4.6%	i	-13.6%	-3.8%	i	1.7%
CCC(=O)OCCNc1cc(Sc2nc3ccccc3s2)c2nonc2c1[N+](=O)[O-]	-57.5%	i	12.6µM*	7.94µM*	i	2.82µM*
COc1ccc(CCNc2ncnc3cc(OC)c(OC)cc23)cc1OC	-23.7%	20.6µM*	-15.9%	-18.4%	i	-22.2%
O=[N+]([O-])c1ccc(O)c(N=Cc2sc3ccccc3c2O)c1	-22.5%	4.11µM*	-3.9%	-17.6%	16.4µM*	?
O=C(NCc1ccccc1F)c1cccc(S(=O)(=O)NCc2ccccc2)c1	-6.9%	/	-13.0%	-11.0%	/	-10.6%
CN(C)c1ccc(/C=C(\C#N)C(=O)c2ccccc2)cc1	5.3%	i	6.0%	0.8%	i	-1.5%
Clc1ccccc1Nc1nc(NCC2CC2)nc2ccsc12	?	i	-22.1%	-7.2%	?	-30.0%
CCN(C(=O)c1oc2ccc(S(=O)(=O)N3CCCCCC3)cc2c1C)c1ccccc1	/	i	-23.7%	?	25.9µM*	/
COc1ccccc1C(=O)c1c(N)c(-c2nc(-c3ccccc3)cs2)c2ccccn12	/	?	-0.1%	0.0%	?	/
CCCCN(CC)CCNC(=O)c1cc2c(=O)[nH]c3ccc(C)cc3c2s1	16.4µM*	i	-71.5%	?	?	18.4µM*
CCOc1ccc2cc(C3CC(c4ccco4)=NN3S(=O)(=O)c3ccccc3)c(Cl)nc2c1 (centres undefined)	-16.7%	5.8µM*	8.4%	3.6%	i	-22.1%
Cc1ccccc1Nc1nc(Nc2ccccc2C)nc(SC2=NCCS2)n1	?	16.4µM*	-22.0%	?	i	?
O=C(Nc1ccc(Br)cc1Cl)c1cnn2c1NC(=C1CC1)C=C2C(F)F	/	i	-15.7%	6.3%	i	/
COc1cccc(Nc2nc(NCCO)c3ccccc3n2)c1	?	?	-36.4%	12.6µM*	?	?
CC1(C)CC(=O)C2=C(C1)c1c(ccc3ccccc13)NC2c1ccc(Br)o1 (centres undefined)	?	?	20µM*	-20.4%	i	?
CS(=O)(=O)c1ccc(Cl)c(NC(=O)CCl)c1	?	20.6µM*	-9.6%	20.4%	6.51µM*	?
COc1ccccc1N1CCN(C(=O)C2c3ccccc3Oc3ccccc32)CC1	4.11µM*	2.59µM*	0.5%	?	1.84µM*	1.84µM*
Cc1cc(NC(=O)COC(=O)c2ccc(S(=O)(=O)N3CCCc4ccccc43)cc2)no1	4.11µM*	?	-12.2%	13.1%	14.6µM*	4.11µM*
